Only some compounds are listed: those with a hit (about 1.3% of all), similar ones and a draw of the others.
NFkB transloc inh = blocks IL-1B driven NFkB nuclear translocation in HUVEC cells | HUVEC IL-1B NFkB p65 nuclear translocation imaging | inhibition, % at 2 µM | 94,000 tested, 0.43% active | AID 796;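 active means inhibition above about 30% together with a positive call from visual inspection of the well image, limit read from the data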;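 further: nuclear over cytoplasmic p65 intensity ratio measured by imaging; 0% = IL-1B stimulated DMSO wells and 100% = unstimulated DMSO wells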
IL1B NFkB pot = enhances IL-1B driven NFkB nuclear translocation. HUVEC IL-1B NFkB p65 nuclear translocation imaging. activation, % at 2 µM. 94,000 tested, 0.3% active;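 active means activation above 40%, about the mean plus 3 SD, also judged a hit on visual image review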;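 further: percent activation is computed from the nuclear over cytoplasmic p65 intensity ratio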
INS promoter inh = TRM-6 insulin promoter activity inhibition. 130,000 tested, 0.9% active. TRM-6 cells (human fetal islet line), insulin promoter-eGFP reporter, imaging; reporter expression induced with tamoxifen. inhibition, % at 2 µM;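 active means inhibition above the mean plus 3 SD, with well images judged a real hit on visual review, cut at about 60% in these data, passing the limit was not always enough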
HUVEC tox IL1B = HUVEC cytotoxicity counter-screen, IL-1B stimulated. HUVEC cell count loss, Hoechst imaging. cell count reduction, % at 2 µM. 94,000 tested, 0.41% active;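 active means cell count reduction more than 3 SD above the screen-wide mean, cut at about 70% in these data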;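 further: normalized per plate to untreated control cells as the no-loss baseline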
Starred values were filed as active, the others as inactive; ? = inconclusive; · = no result shown.

SMILES	NFkB transloc inh	IL1B NFkB pot	INS promoter inh	HUVEC tox IL1B
Cc1ccc(S(=O)(=O)Cn2nnnc2C(c2ccccc2)N2CCN(c3ncccn3)CC2)cc1 (stereo unspecified)	-4	4	0	-4
CC(=O)Nc1ccc(NS(=O)(=O)c2ccc(Cl)c(C(=O)O)c2)cc1	-4	4	79*	-32
CCCc1c(C)[nH]c2ccccc2c1=O	·	·	71*	·
CCCCNCC1C(Oc2ccc(Cl)cc2)C(=O)N1c1ccccc1C (stereo unspecified)	·	·	-75	·
CCN1C(=O)/C(=C/N(C(C)=O)c2ccccc2)N(c2ccccc2)C1=S	43*	-43	-28	-29
Cc1cc(Cl)c(S(=O)(=O)N2CCSCC2)cc1OCC(N)=O	-1	1	-32	75*
O=C(COC(=O)c1cc(-c2ccc(F)cc2)nc2ccccc12)NCC1CCCO1 (stereo unspecified)	·	·	-25	·
O=C(CCCCn1c(=O)[nH]c2ccccc2c1=O)NCCc1c[nH]c2ccccc12	·	·	30	·
COc1ccccc1C(=O)/C=C/c1ccc(N2CCCCC2)c([N+](=O)[O-])c1	·	·	59	·
Cc1cc(N)n2ncc(-c3ccc(Cl)cc3)c2n1	4	-4	32	-6
c1coc(CNc2nc3nonc3nc2NCc2ccco2)c1	52*	-52	-18	-48
Cc1cc(C)cc(NC(=O)c2cnn(-c3ccccc3)c2C2CCNCC2)c1	·	·	-33	·
Cc1ccc2[nH]c3c(NCCCN4CCCC4=O)ncnc3c2c1	-3	3	55	-6
Cc1noc(NS(=O)(=O)c2ccc(NC(=O)CSc3ncccn3)cc2)c1C	-46	?	·	21
Cc1c(C)c2ccc(Oc3ccc([N+](=O)[O-])cc3C(F)(F)F)c(C)c2oc1=O	-67	67*	·	-18
NC(=O)CSc1nnc2ccc(-c3ccco3)nn12	·	·	68*	·
COc1ccc2[nH]c(=O)c(NC(N)=S)nc2c1	6	-7	-48	89*
COc1ccc(OC)c2[nH]c(=O)c(CCNC(=O)c3ccc(S(=O)(=O)N(C)C)cc3)cc12	-32	32	91*	-55
COc1ccc(Cl)cc1/C=C(\C#N)C(N)=O	·	·	21	·
CCOC(=O)c1[nH]c2c(c1-c1ccc(OC)cc1)C(=O)CC(c1ccc(OC)c(OC)c1)C2 (stereo unspecified)	·	·	-152	·
COc1cccc(NC(=O)CCc2nc(-c3ccccc3F)no2)c1	5	-5	0	82*
COc1cc(-c2nnc(SCC(=O)N(C)C3CCS(=O)(=O)C3)o2)cc(OC)c1OC (stereo unspecified)	·	·	42	·
O=C(Cn1nnc(-c2cccs2)n1)N1c2ccccc2Sc2ccc(C(F)(F)F)cc21	8	-8	80*	4
O=C(NNC(=O)[C@@H]1CCCC[C@@H]1C(=O)O)Nc1ccccc1	·	·	9	·
c1ccc2c(c1)NC(c1ccncc1)n1c-2nc2ccccc21 (stereo unspecified)	-12	12	78*	-23
SMILES	NFkB transloc inh	IL1B NFkB pot	INS promoter inh	HUVEC tox IL1B
CCc1nc2oc3ccccc3c(=O)c2c(=O)n1Cc1ccccc1	4	-4	7	27
O=C(CCCOc1ccccc1)N1CCCc2ccccc21	55*	-55	-4	5
CC[n+]1c(/C=C/C=C/N(C(C)=O)c2ccccc2)sc2ccccc21	57*	-57	-203	3
COc1cc(/C=N/n2c(SC)nnc(C(C)(C)C)c2=O)ccc1O	-13	13	77*	-29
Fc1ccccc1NC(=S)N(CCN1CCCCC1)Cc1ccco1	·	·	-33	·
Cc1ccccc1NC(=O)c1ccc(-n2cncn2)nc1	-1	1	-83	-9
Cc1cccc2c1NC(=O)/C2=C\C(=O)c1cccs1	-2	2	67*	-19
O=c1c(Cl)c(N2CCCCC2)cnn1-c1nc2ccccc2[nH]1	4	-4	-66	-11
Cc1cc(N)n2ncc(-c3ccc(F)cc3)c2n1	-8	8	89*	9
CSc1ccccc1NC(=O)CN(C)Cc1cc(=O)n2ccsc2n1	·	·	19	·
Cc1ccc(C)c(N2CCN(C(=O)c3ccc(CS(=O)(=O)c4ccccc4C)o3)CC2)c1	-11	11	-68	-23
Cc1ccc(CC(NC(=O)c2ccccc2)C(=O)N2CCCC2C(=O)O)cc1 (stereo unspecified)	1	-1	20	-3
C=CCn1c(SCc2csc(C)n2)nc2sc3c(c2c1=O)CCCCC3	-23	23	34	-7
CCCCNC(=O)CSc1nc2ccccc2c(=O)n1CCNC(C)=O	-6	6	47	-14
COCC(O)CNc1ccccc1 (stereo unspecified)	·	·	17	·
Cc1cc(C(F)(F)F)nc(SCc2ccc(C(=O)O)o2)n1	10	-10	73*	-23
CC(=O)c1ccc(Nc2nc(=O)c3cccnc3s2)cc1	-5	5	79*	-47
Cc1ccccc1C(=O)Nc1ccccc1-n1cccc1	-40	40*	-1	0
Cc1c(NS(=O)(=O)c2cccc(C(=O)NCc3ccccc3)c2)c(=O)n(-c2ccccc2)n1C	-6	6	-23	7
Cc1c(N(C(=O)CNC(=O)c2ccccc2)C2(C(=O)NC3CCCCC3)CCCCC2)c(=O)n(-c2ccccc2)n1C	·	·	-147	·
CC1Cc2ccccc2N1C(=O)C12CCC(C)(C(=O)C1)C2(C)C (stereo unspecified)	0	0	95*	0
C(=Nc1ccc(Nc2ccccc2)cc1)c1ccc2ccccc2c1	·	·	64*	·
O=S(=O)(NCCc1ccncc1)c1cc(Br)ccc1F	-8	8	-24	92*
Brc1ccc(C=Nc2ccc(Nc3ccccc3)cc2)s1	·	·	27	·
COc1ccc(/C=N/NC(=O)CSc2ccccc2)cc1OC	·	·	64*	·
SMILES	NFkB transloc inh	IL1B NFkB pot	INS promoter inh	HUVEC tox IL1B
COc1ccc(CCNC(=O)CSc2ncn[nH]2)cc1	-12	12	86*	-7
CC(=O)N1CCN(C(=O)c2cc(C)nc3ccccc23)CC1	·	·	71*	·
CCOC(=O)N1CCC(NC(=O)C2CCN(S(=O)(=O)c3ccc4c(c3)oc(=O)n4C)CC2)CC1	·	·	-14	·
COC(=O)c1ccc(Oc2nc(C)cc(Oc3ccccc3)n2)cc1	-27	27	-16	90*
COc1ccc(C)cc1NC(=O)CC(O)(C(F)(F)F)C(F)(F)F	-1	1	·	-5
Cc1ccn(CCSCC(=O)O)n1	-4	4	15	86*
COc1ccc(NC(=O)CSc2nc(C)c3c(c2C#N)CCCC3)cc1	-7	7	-15	-17
CCOC(=O)C(NC(=O)c1ccc(Cl)cc1Cl)(Nc1ccc(C)cc1)C(F)(F)F (stereo unspecified)	-3	3	54	-2
C=CCn1cc(C(=O)OCC)c(=O)c2ccc(F)cc21	·	·	12	·
Cc1cc(NC(=O)c2ccc3c(c2)OCO3)no1	-2	2	85*	-20
CN(C)c1cccc(C(=O)OCC(=O)Nc2ccccc2Cl)c1	·	·	75*	·
CCOC(=O)/C(=C\c1cccc(O)c1)c1nc2sc(C)c(C)c2c(=O)[nH]1	·	·	0	·
Cc1nn(-c2ccccc2)c(Cl)c1/C=N/NS(=O)(=O)c1ccc(Br)cc1	·	·	69*	·
[O-]/[N+](=C\c1ccccc1)[C@@H]1CCCC[C@@H]1/[N+]([O-])=C/c1ccccc1	12	-12	-86	93*
COc1cccc(C2c3c(-c4ccccc4)n[nH]c3C(=O)N2c2ccc(C(=O)O)cc2)c1 (stereo unspecified)	-13	13	-20	-16
